# Experimental data reported in paper PMC5540273 (PLoS ONE, 2017).
# pKd: −log10 of the molar value.
# System: T1, CDC2L5
# T1 construct: gene CDK13
# 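Further: kd values determined as follow-up on hits from a single-replicate KINOMEscan panel screen.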
row,SMILES,pKd
1,CCn1c(-c2ccccc2)nc2cnccc21 [SB-733416],< 5.00
2,CCn1c(-c2c(N)noc2C)nc2cnccc21 [SB-737856],< 5.00
3,COc1ccc(CSc2nnc(-c3ccc4c(c3)CCO4)o2)cc1,< 5.00

# System: T2, CDK11
# T2 construct: gene CDK19
row,SMILES,pKd
1,CC(=O)c1cccc(NC(=O)NC2CCN(c3ccnc(Nc4ccc(F)cc4)n3)C2)c1 (stereo not shown) [GSK1379710],5.70
2,Nc1ncnc2occ(-c3ccc4c(c3)CCN4C(=O)Cc3cc(F)ccc3F)c12 [GSK2645446],5.96
3,O=c1cc(N2CCOCC2)nc2n(Cc3cccc(Cl)c3Cl)c3ccccc3n12 [GSK2299009],< 5.00
4,Cc1cnc(N)c(/C=C/c2cncc(C(=O)NCCc3ccc(Cl)cc3Cl)c2)c1.Cl [GSK190937],6.39

# System: CDK4-cyclinD1
row,SMILES,pKd
1,CC(=O)c1c(C)c2cnc(Nc3ccn(C)n3)nc2n(C2CCCC2)c1=O,7.64
2,CC(=O)c1c(C)c2cnc(Nc3ccc(N4CCNCC4)cn3)nc2n(C2CCCC2)c1=O,8.89
3,CC(C)c1ccc(O)cc1Nc1ccnc2ccc(C(F)(F)F)cc12 [GW482059],< 5.00

# System: CDK4-cyclinD3
row,SMILES,pKd
1,CC(=O)c1c(C)c2cnc(Nc3ccn(C)n3)nc2n(C2CCCC2)c1=O,8.00
2,CC(=O)c1c(C)c2cnc(Nc3ccc(N4CCNCC4)cn3)nc2n(C2CCCC2)c1=O,9.21
3,CCc1ccc(-c2ccc3c(c2)-c2n[nH]cc2S(=O)(=O)N3C)cc1,< 5.00

# System: CDK4
row,SMILES,pKd
1,O=C(Nc1n[nH]c2cc(-c3ccsc3)ccc12)C1CC1 [SB-732932],< 5.00
2,COc1nccc(-c2c(-c3ccc(F)cc3)ncn2CCCN2CCOCC2)n1 [SB-282852],< 5.00
3,O=C1NC(=O)C(c2ccc(Cl)cc2)=C1Nc1cccc(Cl)c1 [SB-317651],< 5.00
4,CNc1nc(-c2ccc3c(N)n[nH]c3c2)cc(N2C[C@@H](C(=O)NC3CCCCC3)OC[C@H]2C)n1 [GSK2375584],< 5.00

# System: CDKL1
row,SMILES,pKd
1,Cc1c(Cn2c(C)c(C)n3c(=O)cc(N4CCOCC4)nc23)cccc1C(F)(F)F [GSK2328680],< 5.00
2,Cn1cncc1C(=O)NC1CCN(c2ccnc(Nc3ccc(F)cc3)n2)C1 (stereo not shown) [GSK1379717],< 5.00
3,CNC(=O)c1ccc(C)c(-n2c(C)cc(OCc3ccc(F)cc3F)c(Br)c2=O)c1,< 5.00
4,COc1ccc(Nc2nccc(N3CCC(NC(=O)C(C)c4ccc(Cl)cc4)C3)n2)cc1 (stereo not shown) [GSK1379735],< 5.00
5,Cn1cnc2c(N)ncnc21 [SKF-97623],< 5.00
6,NS(=O)(=O)c1cccc(N/C=C2\C(=O)Nc3ccc(S(=O)(=O)Cc4c(Cl)cccc4Cl)cc32)c1 [GSK398099],< 5.00
7,Cn1cncc1-c1cc2c(Nc3ccc(OCc4ccccc4)cc3)ncnc2cn1 [GW281179],< 5.00
8,Cc1ccc(NC(=O)Nc2ccc(Cl)c(C(F)(F)F)c2)cc1-c1ccc(C(=O)Nc2ccncc2)cc1 [GSK1398470],< 5.00

# System: CDKL2
row,SMILES,pKd
1,O=C(Nc1n[nH]c2nc(-c3cccs3)c(Br)cc12)C1CC1 [SB-735297],6.85
2,COC(=O)c1cccc(NC(=O)NC2CCN(c3ccnc(Nc4ccc(F)cc4)n3)C2)c1 (stereo not shown) [GSK1379725],6.17
3,O=C(Nc1n[nH]c2cc(-c3ccsc3)ccc12)C1CC1 [SB-732932],7.00
